In PubChem BioAssay AID1347414 (National Center for Advancing Translational Sciences (NCATS), 2020):
Records with an inconclusive call do not appear. Active and inactive are the calls of the source. Calls follow the shape of the dose curve; as a rule, active = well fitted inhibition curve with a large enough effect; inconclusive = small, poorly fitted or top-dose-only effect; inactive = no such curve, though single readings can be large or run the other way.

test: qHTS to identify inhibitors of the type 1 interferon - major histocompatibility complex class I in skeletal muscle: Secondary screen by immunofluorescence; conditions: C25cl48 myoblasts, IFN-b induced HLA-ABC immunofluorescence, 24 h; series mostly up to 49.8 µM; activity change, negative = inhibition: at the top concentration; also: nearly all actives have a fitted effect of over 70% in size;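 as to activity change, negative = inhibition: digitonin at 100 µM served as the cytotoxic control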
In short: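 HLA-ABC immunofluorescence, with nuclear and cell-body stains, was quantified by laser scanning cytometry. Read-out followed 24 h of IFN-beta (4.0 ng/ml) stimulation of C25cl48 human myoblasts with compounds titrated 1:3 over 11 points from 50 uM, with ruxolitinib as inhibitor control.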
% is scaled to controls: 0 for no effect and ±100 for the full control effect; potency is read from the fitted curve at half-maximal effect.

| SMILES | Potency | activity change, negative = inhibition |
| --- | --- | --- |
| CC(C)c1cc(CNc2nc(Nc3cc(C4CC4)[nH]n3)cc(N3CCN(C)CC3)n2)on1 | 4580 nM (active) | – |
| C1=C/COCc2cc(ccc2OCCN2CCCC2)Nc2nccc(n2)-c2cccc(c2)COC/1 | 1290 nM (active) | – |
| CCc1c2c(nc3ccc(O)cc13)-c1cc3c(c(=O)n1C2)COC(=O)[C@]3(O)CC | 2570 nM (active) | – |
| CC[C@@]1(O)C(=O)OCc2c1cc1n(c2=O)Cc2c-1nc1ccccc1c2/C=N/OC(C)(C)C | 3240 nM (active) | – |
| COC(=O)c1nc(Cl)c(Cl)nc1N | 5760 nM (active) | – |
| CCN1CCN(Cc2ccc(NC(=O)Nc3ccc(Oc4cc(NC)ncn4)cc3)cc2C(F)(F)F)CC1 | 1620 nM (active) | – |
| CC(/C=C/C(=O)NO)=C\[C@@H](C)C(=O)c1ccc(N(C)C)cc1 | 204 nM (active) | – |
| CC(C)C[C@H](NC(=O)[C@H](CCc1ccccc1)NC(=O)CN1CCOCC1)C(=O)N[C@@H](Cc1ccccc1)C(=O)N[C@@H](CC(C)C)C(=O)[C@@]1(C)CO1 | 64.7 nM (active) | – |
| CCOc1cc2ncc(C#N)c(Nc3ccc(F)c(Cl)c3)c2cc1NC(=O)/C=C/CN(C)C | 4580 nM (active) | – |
| CC(C)C[C@H](NC(=O)CNC(=O)c1cc(Cl)ccc1Cl)B1OC(=O)CC(CC(=O)O)(C(=O)O)O1 (stereo partly specified) | 814 nM (active) | – |
| Cc1cc(O)c(-c2ccc([C@@H](C)CN)cc2)c2c1[nH]c(=O)c1sccc12 | 18.2 nM (active) | – |
| C#Cc1cccc(Nc2ncnc3cc(OC)c(OCCCCCCC(=O)NO)cc23)c1 | 289 nM (active) | – |
| O=C(/C=C/C#Cc1cccc(NS(=O)(=O)c2ccccc2)c1)NO | 1450 nM (active) | – |
| O=C(/C=C\n1cnc(-c2cc(C(F)(F)F)cc(C(F)(F)F)c2)n1)NNc1cnccn1 | 324 nM (active) | – |
| CN(C)c1ccc(C(=O)NCCCCCCC(=O)NO)cc1 | 647 nM (active) | – |
| CC(C)(C)c1nc2c3cc[nH]c(=O)c3c3cc(F)ccc3c2[nH]1 | 514 nM (active) | – |
| COC1CC(C(=O)c2ccc3c(N)ncc(-c4ccc(-c5cnn(C)c5)cc4)c3n2)C1 (stereo unspecified) | – | 5.32% (inactive) |
| C/C=C1\NC(=O)[C@H]2CSSCCC=C[C@H](CC(=O)N[C@H](C(C)C)C(=O)N2)OC(=O)[C@H](C(C)C)NC1=O | 5.8 nM (active) | – |

| SMILES | Potency | activity change, negative = inhibition |
| --- | --- | --- |
| C=C1C(=O)O[C@@H]2[C@H]3O[C@]3(C)CC/C=C(\C)CC[C@@H]12 | 7260 nM (active) | – |
| CN1CCN(c2cccc(Nc3nc4c(-c5ccc(S(C)(=O)=O)cc5)cccn4n3)c2)CC1 | 1820 nM (active) | – |
| NC(=O)c1cnc2[nH]ccc2c1NC1C2CC3C[C@H]1CC(O)(C3)C2 (stereo partly specified) | 458 nM (active) | – |
| CCCC(=O)O[C@]1(C(=O)CO)CC[C@H]2[C@@H]3CCC4=CC(=O)CC[C@]4(C)[C@H]3[C@@H](O)C[C@@]21C | – | -0.267% (inactive) |
| CN1C/C=C/CCOc2cccc(c2)-c2ccnc(n2)Nc2cccc(c2)C1 | 115 nM (active) | – |
| CC(C)c1c(-c2ccccc2)nc2c(C#N)c[nH]n2c1=O | – | -25.8% (inactive) |
| CCC(=C/[C@H](C)C/C=C/C(C)=C/[C@@H](C)C(=O)[C@@H](C)[C@H](O)[C@@H](C)C/C(C)=C/C(=O)O)/C=C/[C@@H]1OC(=O)C=C[C@@H]1C | – | -89.2% (inactive) |
| CN(C)C/C=C/C(=O)Nc1ccc(C(=O)N2CCC[C@@H](Nc3ncc(Cl)c(-c4c[nH]c5ccccc45)n3)C2)cc1 | 230 nM (active) | – |
| CO[C@H]1C(=O)[C@]2(C)[C@@H](OC)C[C@H]3OC[C@@]3(OC(C)=O)[C@H]2[C@H](OC(=O)c2ccccc2)[C@]2(O)C[C@H](OC(=O)[C@H](O)[C@@H](NC(=O)OC(C)(C)C)c3ccccc3)C(C)=C1C2(C)C | – | 2.93% (inactive) |
| Fc1cccc(-n2cnc3c(NCc4nc5c(F)c(F)ccc5[nH]4)nc(N4CCOCC4)nc32)c1 | 289 nM (active) | – |
| COc1cc(C(=O)N2CCC(N3CCN(C)CC3)CC2)ccc1Nc1ncc2c(n1)N(C)c1ccccc1C(=O)N2C | 6470 nM (active) | – |
| COc1cccc2nc(-c3cccs3)nc(NN3C(=O)C=C(C)C3=O)c12 | 1820 nM (active) | – |
| O=C1NC(=O)[C@@H](c2c[nH]c3ccccc23)[C@H]1c1cn2c3c(cccc13)CCC2 | – | 17.3% (inactive) |
| CCN(CC)Cc1ccc2cc(COC(=O)Nc3ccc(C(=O)NO)cc3)ccc2c1 | 258 nM (active) | – |
| c1cc(Nc2cc(C3CC3)[nH]n2)nc(Nc2ccc3nc[nH]c3c2)n1 | 647 nM (active) | – |
| O=C1NCCc2[nH]c(-c3ccncc3)cc21 | 2570 nM (active) | – |
| CCOC(=O)C1=C(C)NC2=C(C(=O)CC(C)(C)C2)C1c1ccc(-c2ccccc2)cc1 (stereo unspecified) | – | 13.7% (inactive) |
| Cc1ccc(C(=O)Nc2ccc(CN3CCN(C)CC3)c(C(F)(F)F)c2)cc1C#Cc1cnc2[nH]ncc2c1 | 726 nM (active) | – |
